Measured values reported in PubChem BioAssay AID504621 (Broad Institute, 2011).
Hit rate of the full screen: of about 310,000 compounds, about 970 (0.31%) were called active.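 How the source made its calls: active means every replicate shows inhibition above about 80%, whatever the replicate mean (limit read from the data); inconclusive means mean inhibition reaches the set limit but some replicate falls short; inactive means the rest.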 The entries come from a sample that favours actives as a whole.

Test: reduced ATP signal of yeast carrying P. falciparum Hsp90 – S. cerevisiae, BacTiter-Glo luminescence, single point, set 2, antimalarial PfHsp90 inhibitor project, primary screen (AID 504621);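 further: yeast relying on Plasmodium falciparum Hsp90 in place of its own; 0% = DMSO neutral controls and 100% = 20 µM radicicol positive controls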
Conditions: S. cerevisiae expressing PfHsp90, growth, 48 h, at 9.4 µM, stronger effect = higher value, yeast lacking PDR1 and PDR3 efflux regulators

SMILES	inhibition
CC1=C/C(=N\OS(=O)(=O)c2ccccc2)C=CC1=O	100% (active)
O=S(=O)(Nc1ccc2ccccc2c1)N1CCCCC1	2.41% (inactive)
O=C(/C=C/c1ccc(Cl)c([N+](=O)[O-])c1)c1ccc(O)cc1	12.9% (inactive)
O=C(CSc1ccc(-c2ccc(-n3cccn3)cc2)nn1)Nc1ccc([N+](=O)[O-])cc1	2.41% (inactive)
COc1ccc(/C=C/C(=O)c2cc(Br)ccc(=O)c2O)cc1	99.7% (active)
O=C(O)c1ccc(NN=CC2=C(N3CCOCC3)/C(=C/c3ccccc3)CC2)cc1	-30.6% (inactive)
Cc1cc(NC(=O)C(C)SCC(=O)Nc2cccc(S(=O)(=O)N3CCCCCC3)c2)no1 (stereo unspecified)	-41.5% (inactive)
C#CCOCCOCCOCCNc1nc(N2CCOCC2)nc(N2CCN(C(=O)[C@H](Cc3ccc(O)cc3)n3cc(CCO)nn3)CC2)n1	2.07% (inactive)
OCCN1CCN(CCO)C1=S	15.3% (inactive)
Cc1cccc(C)c1NC(=O)C(c1ccccc1)N1CC(=O)Nc2ccccc21 (stereo unspecified)	-3.52% (inactive)
CCOC(=O)c1ccc(N2C(=O)CC(N3CCN(C(=O)c4ccccc4)CC3)C2=O)cc1 (stereo unspecified)	18.7% (inactive)
O=C(Nc1nnc(CCOCCOCCc2nnc(NC(=O)c3ccco3)s2)s1)c1ccco1	4.41% (inactive)
COc1ccc2sc(-c3ccc(N(C)C)cc3)c(C#CCO)c2c1	15% (inactive)
O=C(/C(=C/c1cccc(Cl)c1)c1nc2ccccc2[nH]1)c1ccccc1	86.9% (active)
COc1ccc(CCN2CC(C(=O)OCC(=O)NCc3ccccc3Cl)CC2=O)cc1OC (stereo unspecified)	-2.54% (inactive)
O=[N+]([O-])c1ccc(C=Nc2ccc(Cl)cc2Cl)s1	110% (active)
Cc1ccc(S(=O)(=O)N2CCN(C(=O)COC(=O)/C=C/c3cccc(Cl)c3)CC2)c(C)c1	4.86% (inactive)
CSCCC(NC(=O)COc1ccccc1)C(=O)OCc1ccc(Cl)cc1 (stereo unspecified)	6.52% (inactive)
CC(C=Cc1ccccc1)=NNS(=O)(=O)c1ccc([N+](=O)[O-])cc1	-1.29% (inactive)
COc1ccc(/C=C2/CCCc3ccccc3C2=O)cc1	17.4% (inactive)
O=C(Nc1cccnc1)c1ccc(Cl)c([N+](=O)[O-])c1	15.1% (inactive)
Cc1cccc(-c2oc3ccc(-c4ccc5c(c4)OCO5)cc3c2C#Cc2cncn2C)c1	-2.66% (inactive)
CCCCNC(=O)C(C)N(CCN(C)C)C(=O)CCCCCN1C(=O)NC(c2ccc(Cl)cc2)C(C(=O)OCc2ccccc2)=C1C (stereo unspecified)	-0.725% (inactive)
O=C(Nc1ccccc1Cl)/C(Cl)=C(\Cl)S(=O)c1ccccc1 (stereo unspecified)	127% (active)
COc1ccc(C(CNC(=O)c2cccc(S(=O)(=O)Nc3ccc(Br)cc3)c2)N(C)C)cc1 (stereo unspecified)	3.14% (inactive)
Oc1cccc(/C=N/Nc2ccc(Cl)nn2)c1O	1.34% (inactive)
